The source made the active and inactive calls. How the source made its calls: active means hit-call score of the fitted dose curve at least 0.9, where 1 is the maximum; inactive means score below 0.9.
Experiments:
Conditions in all cases: mRNA level, 48 h; actives raise or lower the signal
[1] = read-out: Potassium channel subfamily K member 1 (KCNK1), KCNK1 (gene 3775); experiment: LTEA_HepaRG_KCNK1: Life Technologies and Expression Analysis (LTEA) Assay for Potassium channel subfamily K member 1 (KCNK1) using HepaRG (AID 2283511)
Summary of the method: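 KCNK1 transcript measured by TaqMan qRT-PCR against three housekeeping genes, after HepaRG cells were treated 48 h with eight half-log concentrations (top 100 uM, 0.5% DMSO). Curves fitted bidirectionally relative to vehicle.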

[2] = read-out: Keratin 19 (KRT19), KRT19 (gene 3880); experiment: LTEA_HepaRG_KRT19: Life Technologies and Expression Analysis (LTEA) Assay for Keratin 19 (KRT19) using HepaRG (AID 2283512)
Summary of the method: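 Differentiated HepaRG cells in serum-free induction medium, exposed 48 h in duplicate to 8 half-log concentrations up to 100 uM in 0.5% DMSO. KRT19 mRNA by qRT-PCR, normalized to ACTB, GAPDH, POLR2A; bidirectional fit vs DMSO.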

[3] = read-out: JUN Transcription Factor, JUN (gene 3725); experiment: LTEA_HepaRG_JUN: Life Technologies and Expression Analysis (LTEA) Assay for JUN Transcription Factor using HepaRG (AID 2283513)
Summary of the method: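 Gene-expression endpoint: JUN mRNA (qRT-PCR, normalized to three reference genes) in HepaRG cultures treated 48 h with chemicals, duplicate wells, 100 uM maximum with half-log dilutions; bidirectional fitting relative to 0.5% DMSO.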

[4] = read-out: Lipase C (LIPC), LIPC (gene 3990); experiment: LTEA_HepaRG_LIPC: Life Technologies and Expression Analysis (LTEA) Assay for Lipase C (LIPC) using HepaRG (AID 2283514)
Summary of the method: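 LIPC expression was quantified by qRT-PCR against three housekeeping genes (ACTB, GAPDH, POLR2A). Differentiated human HepaRG cells received eight half-log doses (top 100 uM, 0.5% DMSO) in duplicate for 48 h; fitting bidirectional relative to DMSO.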

[5] = read-out: MicroRNA 122 (MIR122), gene 406906; experiment: LTEA_HepaRG_MIR122: Life Technologies and Expression Analysis (LTEA) Assay for MicroRNA 122 (MIR122) using HepaRG (AID 2283516); further: the transcript read is the microRNA miR-122
Summary of the method: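 Changes in transcript abundance, up or down relative to 0.5% DMSO vehicle, were scored after 48 h chemical treatment of HepaRG cells (maximum 100 uM). Quantification used TaqMan qRT-PCR normalized to housekeeping genes.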

[6] = read-out: matrix metalloproteinase-10 (MMP10), MMP10 (gene 4319); experiment: LTEA_HepaRG_MMP10: Life Technologies and Expression Analysis (LTEA) Assay for matrix metalloproteinase-10 (MMP10) using HepaRG (AID 2283517)
Summary of the method: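 Expression measured by TaqMan qRT-PCR with ACTB/GAPDH/POLR2A normalisation after 48 h chemical exposure of HepaRG cells. Eight half-log concentrations, top 100 uM, 0.5% DMSO vehicle, duplicates; gain or loss fitted against vehicle.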

[7] = read-out: MYC, MYC (gene 4609); experiment: LTEA_HepaRG_MYC: Life Technologies and Expression Analysis (LTEA) Assay for MYC using HepaRG (AID 2283518)
Summary of the method: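 Differentiated HepaRG cells exposed 48 h in serum-free induction medium to 8 concentrations (top 100 uM, half-log steps; 0.5% DMSO), duplicate. MYC mRNA measured by Fluidigm qRT-PCR, normalized to ACTB, GAPDH, POLR2A; bidirectional fit versus DMSO.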

[8] = read-out: Paternally Expressed 10 (PEG10), PEG10 (gene 23089); experiment: LTEA_HepaRG_PEG10: Life Technologies and Expression Analysis (LTEA) Assay for Paternally Expressed 10 (PEG10) using HepaRG (AID 2283520);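 on AC50: PEG10 transcript by qRT-PCR normalised to ACTB GAPDH and POLR2A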
Summary of the method: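 After 48 h exposure of differentiated HepaRG cells (0.5% DMSO vehicle, eight concentrations up to 100 uM, duplicates), PEG10 mRNA was measured by TaqMan qRT-PCR. Values were normalised to endogenous control genes and analysed bidirectionally against vehicle.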

[9] = read-out: Lipoprotein lipase (LPL), LPL (gene 4023); experiment: LTEA_HepaRG_LPL: Life Technologies and Expression Analysis (LTEA) Assay for Lipoprotein lipase (LPL) using HepaRG (AID 2283515)
Summary of the method: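 LPL transcript levels quantified by TaqMan qRT-PCR against three housekeeping genes after 48 h chemical treatment of HepaRG cells. Eight-point half-log series from 100 uM in 0.5% DMSO, tested in duplicate; bidirectional fitting versus vehicle.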

[10] = read-out: matrix metalloproteinase-3 (MMP3), MMP3 (gene 4314); experiment: LTEA_HepaRG_MMP3: Life Technologies and Expression Analysis (LTEA) Assay for matrix metalloproteinase-3 (MMP3) using HepaRG (AID 2283519)
Summary of the method: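 Fluidigm-based TaqMan qRT-PCR, normalized to ACTB, GAPDH and POLR2A and fitted bidirectionally versus 0.5% DMSO, measured transcript levels. Treatment: duplicate 48 h exposures of HepaRG cells, ~100,000/well, to eight half-log concentrations topping at 100 uM.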

`CCCCCCCC[Si](OCC)(OCC)OCC` was tested, and the outcome [1] was “inactive”, the outcome [2] was “inactive” and the outcome [3] was “inactive”. For the same compound, the outcome [4] was “inactive”, the outcome [5] was “inactive” and the outcome [6] was “inactive”. The outcome [7] was “inactive” and the outcome [8] was “inactive”.

For `c1ccc2n[nH]nc2c1`, the outcome [1] was “inactive”, the outcome [2] was “inactive” and the outcome [3] was “inactive”. For the same compound, the outcome [4] was “inactive”, the outcome [5] was “inactive” and the outcome [6] was “inactive”. The outcome [7] was “inactive” and the outcome [8] was “inactive”.

For `O=c1[nH]sc2ccccc12`, the outcome [1] was “inactive”, the outcome [2] was “inactive” and the outcome [3] was “inactive”. For the same compound, the outcome [9] was “inactive”, the outcome [6] was “inactive” and the outcome [7] was “inactive”. The outcome [10] was “inactive” and the outcome [8] was “inactive”.

In the case of `Cc1occc1C(=O)Nc1ccc(C(=O)N2CCC(F)(F)/C(=C\C(=O)N3CCC(N4CCCCC4)CC3)c3ccccc32)cc1`, the outcome [1] is reported as “inactive”, the AC50 [2] is reported as 49.6 µM (active) and the outcome [3] is reported as “inactive”. For the same compound, the AC50 [9] was 31.2 µM (active), the AC50 [5] was 31.2 µM (active) and the outcome [6] was “inactive”. For the same compound, the outcome [7] was “inactive” and the AC50 [8] was 48 µM (active).

In the case of `CCCCCCCCN(C)CCCCCCCC`, the outcome [1] is reported as “inactive”, the outcome [2] is reported as “inactive” and the outcome [3] is reported as “inactive”. For the same compound, the outcome [5] was “inactive”, the outcome [6] was “inactive” and the outcome [7] was “inactive”. The outcome [10] was “inactive” and the outcome [8] was “inactive”.

For `COc1ccc2cc(S(=O)(=O)N[C@H](CC(=O)N[C@H](Cc3ccc(CN4[C@H](C)CCC[C@@H]4C)cc3)C(=O)N(C)C(C)C)c3ccc4c(c3)OCO4)ccc2c1`, the AC50 [1] was 19.7 µM (active), the AC50 [2] was 12 µM (active) and the AC50 [3] was 57.8 µM (active). For the same compound, the AC50 [6] was 24.3 µM (active), the AC50 [7] was 24.7 µM (active) and the AC50 [8] was 11.5 µM (active).

In the case of `Cc1cn([C@H]2C[C@H](N=[N+]=[N-])[C@@H](CO)O2)c(=O)[nH]c1=O`, the outcome [1] is reported as “inactive”, the outcome [2] is reported as “inactive” and the outcome [3] is reported as “inactive”. For the same compound, the outcome [6] was “inactive”, the outcome [7] was “inactive” and the outcome [10] was “inactive”. For the same compound, the outcome [8] was “inactive”.

With `O=CCCCC=O` the outcome [1] was “inactive”, the outcome [2] was “inactive” and the outcome [3] was “inactive”. The outcome [5] was “inactive”, the outcome [6] was “inactive” and the outcome [7] was “inactive”. For the same compound, the outcome [8] was “inactive”.

For `CC(C)(c1cc(Br)c(O)c(Br)c1)c1cc(Br)c(O)c(Br)c1`, the outcome [1] was “inactive”, the outcome [2] was “inactive” and the AC50 [3] was 94.7 µM (active). The AC50 [9] was 84.5 µM (active), the outcome [6] was “inactive” and the AC50 [7] was 89.5 µM (active). The outcome [10] was “inactive” and the outcome [8] was “inactive”.

`NC(=O)c1nc(-c2cccc(-c3cc(F)ccc3OCC(F)(F)C(F)(F)F)c2)n[nH]1` was tested, and the outcome [1] was “inactive”, the AC50 [2] was 12.1 µM (active) and the AC50 [3] was 79 µM (active). For the same compound, the outcome [6] was “inactive”, the outcome [7] was “inactive” and the AC50 [10] was 5.48 µM (active).

For `CCCCCc1ccc(N)cc1`, the outcome [1] was “inactive”, the outcome [2] was “inactive” and the outcome [3] was “inactive”. The outcome [6] was “inactive”, the outcome [7] was “inactive” and the outcome [8] was “inactive”.

With `CCCCCCCCCCCO` the outcome [1] was “inactive”, the outcome [2] was “inactive” and the outcome [3] was “inactive”. For the same compound, the outcome [5] was “inactive”, the outcome [6] was “inactive” and the outcome [7] was “inactive”. For the same compound, the outcome [10] was “inactive” and the outcome [8] was “inactive”.

In the case of `O=C1O[C@H]([C@@H](O)CO)C(O)=C1O`, the outcome [1] is reported as “inactive”, the outcome [9] is reported as “inactive” and the outcome [6] is reported as “inactive”. The outcome [7] was “inactive”, the outcome [10] was “inactive” and the outcome [8] was “inactive”.

In the case of `CCCCCCCCOC(=O)c1cc(O)c(O)c(O)c1`, the outcome [1] is reported as “inactive”, the AC50 [2] is reported as 27.1 µM (active) and the outcome [3] is reported as “inactive”. The outcome [9] was “inactive”, the outcome [5] was “inactive” and the outcome [6] was “inactive”. For the same compound, the outcome [7] was “inactive” and the outcome [8] was “inactive”.

With `CC(C)(C)c1csc(-c2cc3cc(OCc4ccccc4CC(=O)O)ccc3o2)n1` the outcome [1] was “inactive”, the outcome [2] was “inactive” and the AC50 [3] was 78.9 µM (active). For the same compound, the AC50 [9] was 81.8 µM (active), the AC50 [5] was 90.7 µM (active) and the AC50 [6] was 32.8 µM (active). For the same compound, the AC50 [7] was 32 µM (active) and the AC50 [8] was 50 µM (active).

For `O=C1c2ccccc2C(=O)N1CCc1noc(-c2ccc(CN3CCCCCC3)s2)n1`, the outcome [1] was “inactive”, the outcome [2] was “inactive” and the outcome [3] was “inactive”. The outcome [6] was “inactive”, the outcome [7] was “inactive” and the outcome [10] was “inactive”. The AC50 [8] was 42.2 µM (active).

For `OC12N=C(c3ccccc3)SC1Cc1cc(Cl)ccc12` (stereo not given), the outcome [1] was “inactive”, the AC50 [2] was 16.5 µM (active) and the outcome [3] was “inactive”. The AC50 [6] was 72.8 µM (active), the AC50 [7] was 16.1 µM (active) and the outcome [10] was “inactive”. The AC50 [8] was 11.8 µM (active).

`CCCCOC(=O)CC(CC(=O)OCCCC)(OC(C)=O)C(=O)OCCCC` was tested, and the outcome [1] was “inactive”, the outcome [2] was “inactive” and the outcome [3] was “inactive”. For the same compound, the outcome [6] was “inactive”, the outcome [7] was “inactive” and the outcome [10] was “inactive”. The outcome [8] was “inactive”.

In the case of `CCCCCCCCCCCC[N+](C)(C)C`, the AC50 [1] is reported as 64.7 µM (active), the AC50 [2] is reported as 50 µM (active) and the AC50 [3] is reported as 82.8 µM (active). The AC50 [9] was 82 µM (active), the AC50 [6] was 82.4 µM (active) and the AC50 [7] was 75.8 µM (active). For the same compound, the AC50 [10] was 76.4 µM (active) and the AC50 [8] was 33.8 µM (active).

For `CC(=O)N1CCN(c2ccc(OC[C@H]3CO[C@](Cn4ccnc4)(c4ccc(Cl)cc4Cl)O3)cc2)CC1`, the AC50 [2] was 12.2 µM (active), the AC50 [3] was 50 µM (active) and the AC50 [4] was 18.3 µM (active). The AC50 [6] was 16.7 µM (active), the AC50 [7] was 15.4 µM (active) and the AC50 [8] was 42.5 µM (active).

— PubChem BioAssay (EPA / NIEHS)
